{
  "source": "PubChem BioAssay (EPA / NIEHS)",
  "key": {"[1]": {"experiment": "Tanguay_ZF_120hpf_ANY: Oregon State University Tanguay Lab 120 Hour Post-fertilization zebrafish Assay for Any Mortality and Malformation (AID 2284404)", "procedure,_shortened": "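Dechorionated Tropical 5D wild-type embryos, one per well from 6 hpf, static exposure in sealed, dark plates at 28C until 120 hpf, 0.64% DMSO final. Brightfield scoring of mortality and malformations as binary presence/absence, pooling 13 morphology endpoints.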"}, "[2]": {"experiment": "CCTE_Padilla_ZF_Score.Craniofacial: CCTE's 144 Hour Post-fertilization zebrafish Assay Score for Craniofacial Malformation, Padilla Lab (AID 2284405)", "procedure,_shortened": "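Wild-type zebrafish embryos (with chorions), one per well in 10% Hanks', were dosed at 6–8 hpf in sealed plates and kept at 26C. They were rinsed at 5 dpf. At 6 dpf two blinded assessors scored craniofacial malformations by brightfield stereomicroscopy.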"}, "[3]": {"experiment": "CCTE_Padilla_ZF_Score.Spine: CCTE's 144 Hour Post-fertilization zebrafish Assay Score for Spine Malformation, Padilla Lab (AID 2284407)", "procedure,_shortened": "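Wild-type zebrafish embryos, one per well in Hanks' solution, dosed at 6–8 hpf in sealed plates at 26C, 14:10 h light:dark; rinsed at 5 dpf. Two blinded assessors scored spinal defects by stereomicroscopy at 6 dpf; fitted versus DMSO.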"}, "[4]": {"experiment": "CCTE_Padilla_ZF_Score.Swim_bladder: CCTE's 144 Hour Post-fertilization zebrafish Assay Score for Swim Bladder Malformation, Padilla Lab (AID 2284408)", "procedure,_shortened": "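Wild-type zebrafish embryos, one per well in 10% Hanks', dosed at 6–8 hpf, sealed, reared at 26C and rinsed at 5 dpf. Blinded assessors scored uninflated swim bladder by stereomicroscopy at 6 dpf, relative to DMSO.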"}, "[5]": {"experiment": "CCTE_Padilla_ZF_Score.Position: CCTE's 144 Hour Post-fertilization zebrafish Assay Score for Position, Padilla Lab (AID 2284409)", "procedure,_shortened": "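Wild-type zebrafish embryos (with chorions) exposed singly from 6–8 hpf in sealed wells of Hanks' solution at 26C, rinsed at 5 dpf. At 6 dpf, blinded assessors scored abnormal water-column position by brightfield stereomicroscopy, relative to DMSO.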"}, "[6]": {"experiment": "CCTE_Padilla_ZF_Score.General: CCTE's 144 Hour Post-fertilization zebrafish Assay Score for General Malformation, Padilla Lab (AID 2284411)", "procedure,_shortened": "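Wild-type zebrafish embryos were plated singly at 6-8 hpf in 10% Hanks' and exposed in sealed wells at 26C until rinsed on 5 dpf. At 6 dpf two blinded assessors scored mortality, hatching and malformations by stereomicroscopy; gain-of-signal versus DMSO.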"}, "[7]": {"experiment": "CCTE_Padilla_ZF_Score.Tail: CCTE's 144 Hour Post-fertilization zebrafish Assay Score for Tail Malformation, Padilla Lab (AID 2284414)", "procedure,_shortened": "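Wild-type zebrafish embryos, one per well in 200 uL 10% Hanks', dosed at 6-8 hpf, sealed, and kept at 26 C on a 14:10 h light cycle. Chemical was rinsed out at 5 dpf. Blinded brightfield scoring of tail defects followed at 6 dpf.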"}, "[8]": {"experiment": "CCTE_Padilla_ZF_Score.Blood_pooling: CCTE's 144 Hour Post-fertilization zebrafish Assay Score for Blood Pooling, Padilla Lab (AID 2284415)", "procedure,_shortened": "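Wild-type outbred zebrafish embryos, one per well in 10% Hanks', exposed from 6–8 hpf in sealed plates at 26C on 14:10 h light:dark, rinsed at 5 dpf. Blinded stereomicroscope scoring of blood pooling at 6 dpf; gain-of-signal versus DMSO.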"}, "[9]": {"test_system": "SRY-box transcription factor 2 (SOX2) Protein Expression, Deisenroth Lab, SOX2 (gene 6657)", "experiment": "CCTE_Deisenroth_DEVTOX-GLR_Endo_SOX2: CCTE's DevTox GLR-Endo Assay Evaluation of SRY-box transcription factor 2 (SOX2) Protein Expression, Deisenroth Lab (AID 2284412; active means hit-call score of the fitted dose curve at least 0.9, where 1 is the maximum)", "procedure,_shortened": "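RUES2-GLR human pluripotent cells were seeded 24 h, then differentiated 48 h with two chemical exposures 24 h apart. Cells were fixed, nuclei stained and imaged by high-content microscopy. Endpoint is %SOX2+ cells over cell count, minus 0.2% DMSO control; 10-point series 1 nM–200 uM.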"}, "[10]": {"test_system": "SRY-box transcription factor 17 (SOX17) Protein Expression, Deisenroth Lab, SOX17 (gene 64321)", "experiment": "CCTE_Deisenroth_DEVTOX-GLR_Endo_SOX17: CCTE's DevTox GLR-Endo Assay Evaluation of SRY-box transcription factor 17 (SOX17) Protein Expression, Deisenroth Lab (AID 2284413)", "procedure,_shortened": "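Seed RUES2-GLR cells 24 h; start endoderm differentiation; dose at 0 and 24 h (1 nM - 200 uM, 10 points); fix at 48 h, stain nuclei, image 5 fields/well; compute SOX17+/total cells vs 0.2% DMSO.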"}},
  "note": "Inconclusive results are not listed. The source made the active and inactive calls. How the source made its calls, unless noted: active means hit-call score of the fitted dose curve at least 0.9, where 1 is the maximum; inactive means score below 0.9.",
  "data": [
    {"molecule": "OC(O)(C(F)C(O)(O)C(F)(F)F)C(F)(F)F", "values": [
      {"measurement": "AC50", "setting": "[1]", "result": "40.5 µM (active)"},
      {"measurement": "AC50", "setting": "[2]", "result": "35.5 µM (active)"},
      {"measurement": "outcome", "setting": "[3]", "result": "inactive"},
      {"measurement": "AC50", "setting": "[4]", "result": "32.1 µM (active)"},
      {"measurement": "AC50", "setting": "[5]", "result": "76.9 µM (active)"},
      {"measurement": "AC50", "setting": "[6]", "result": "32.4 µM (active)"},
      {"measurement": "outcome", "setting": "[7]", "result": "inactive"},
      {"measurement": "AC50", "setting": "[8]", "result": "36.6 µM (active)"}
    ]},
    {"molecule": "FC(F)C(F)(F)COCC1CO1", "note": "(stereo not drawn)", "values": [
      {"measurement": "outcome", "setting": "[1]", "result": "inactive"},
      {"measurement": "AC50", "setting": "[2]", "result": "118 µM (active)"},
      {"measurement": "outcome", "setting": "[3]", "result": "inactive"},
      {"measurement": "AC50", "setting": "[4]", "result": "32.2 µM (active)"},
      {"measurement": "outcome", "setting": "[5]", "result": "inactive"},
      {"measurement": "AC50", "setting": "[6]", "result": "9.44 µM (active)"},
      {"measurement": "outcome", "setting": "[7]", "result": "inactive"},
      {"measurement": "outcome", "setting": "[8]", "result": "inactive"}
    ]},
    {"molecule": "S=P(N1CC1)(N1CC1)N1CC1", "values": [
      {"measurement": "outcome", "setting": "[6]", "result": "inactive"}
    ]},
    {"molecule": "C[Si](C)(C)C(F)(F)C(F)(F)C(F)(F)F", "values": [
      {"measurement": "outcome", "setting": "[1]", "result": "inactive"},
      {"measurement": "outcome", "setting": "[2]", "result": "inactive"},
      {"measurement": "outcome", "setting": "[3]", "result": "inactive"},
      {"measurement": "outcome", "setting": "[4]", "result": "inactive"},
      {"measurement": "outcome", "setting": "[5]", "result": "inactive"},
      {"measurement": "outcome", "setting": "[6]", "result": "inactive"},
      {"measurement": "outcome", "setting": "[7]", "result": "inactive"},
      {"measurement": "outcome", "setting": "[8]", "result": "inactive"}
    ]},
    {"molecule": "FC(F)(F)COC(OCC(F)(F)F)OCC(F)(F)F", "values": [
      {"measurement": "outcome", "setting": "[1]", "result": "inactive"},
      {"measurement": "outcome", "setting": "[2]", "result": "inactive"},
      {"measurement": "outcome", "setting": "[3]", "result": "inactive"},
      {"measurement": "outcome", "setting": "[4]", "result": "inactive"},
      {"measurement": "outcome", "setting": "[5]", "result": "inactive"},
      {"measurement": "outcome", "setting": "[6]", "result": "inactive"},
      {"measurement": "outcome", "setting": "[7]", "result": "inactive"},
      {"measurement": "outcome", "setting": "[8]", "result": "inactive"}
    ]},
    {"molecule": "O=C(Cl)C(F)(F)C(F)(F)C(F)(F)C(=O)Cl", "values": [
      {"measurement": "AC50", "setting": "[1]", "result": "57.6 µM (active)"},
      {"measurement": "outcome", "setting": "[2]", "result": "inactive"},
      {"measurement": "outcome", "setting": "[3]", "result": "inactive"},
      {"measurement": "outcome", "setting": "[4]", "result": "inactive"},
      {"measurement": "outcome", "setting": "[5]", "result": "inactive"},
      {"measurement": "outcome", "setting": "[6]", "result": "inactive"},
      {"measurement": "outcome", "setting": "[7]", "result": "inactive"},
      {"measurement": "outcome", "setting": "[8]", "result": "inactive"}
    ]},
    {"molecule": "NC(=O)N1c2ccccc2C=Cc2ccccc21", "values": [
      {"measurement": "AC50", "setting": "[9]", "result": "16.7 µM (active)"},
      {"measurement": "AC50", "setting": "[10]", "result": "100 µM (active)"}
    ]},
    {"molecule": "NCC(F)(F)C(F)(F)C(F)(F)C(F)(F)F", "values": [
      {"measurement": "outcome", "setting": "[1]", "result": "inactive"},
      {"measurement": "outcome", "setting": "[2]", "result": "inactive"},
      {"measurement": "outcome", "setting": "[3]", "result": "inactive"},
      {"measurement": "outcome", "setting": "[4]", "result": "inactive"},
      {"measurement": "outcome", "setting": "[5]", "result": "inactive"},
      {"measurement": "outcome", "setting": "[6]", "result": "inactive"},
      {"measurement": "outcome", "setting": "[7]", "result": "inactive"},
      {"measurement": "outcome", "setting": "[8]", "result": "inactive"}
    ]},
    {"molecule": "OCCC(F)(F)C(F)(F)C(F)(F)C(F)(F)F", "values": [
      {"measurement": "outcome", "setting": "[1]", "result": "inactive"},
      {"measurement": "outcome", "setting": "[2]", "result": "inactive"},
      {"measurement": "outcome", "setting": "[3]", "result": "inactive"},
      {"measurement": "outcome", "setting": "[4]", "result": "inactive"},
      {"measurement": "outcome", "setting": "[5]", "result": "inactive"},
      {"measurement": "outcome", "setting": "[6]", "result": "inactive"},
      {"measurement": "outcome", "setting": "[7]", "result": "inactive"},
      {"measurement": "outcome", "setting": "[8]", "result": "inactive"}
    ]},
    {"molecule": "CCCC(CCC)C(=O)O", "values": [
      {"measurement": "outcome", "setting": "[10]", "result": "inactive"}
    ]},
    {"molecule": "Nc1ccn([C@@H]2O[C@H](CO)[C@@H](O)[C@@H]2O)c(=O)n1", "values": [
      {"measurement": "AC50", "setting": "[9]", "result": "4.66 µM (active)"},
      {"measurement": "AC50", "setting": "[10]", "result": "0.539 µM (active)"}
    ]},
    {"molecule": "FC(F)=C(F)C(F)(F)C(F)(F)C(F)(F)C(F)(F)C(F)(F)C(F)(F)F", "values": [
      {"measurement": "outcome", "setting": "[1]", "result": "inactive"},
      {"measurement": "outcome", "setting": "[2]", "result": "inactive"},
      {"measurement": "outcome", "setting": "[3]", "result": "inactive"},
      {"measurement": "outcome", "setting": "[4]", "result": "inactive"},
      {"measurement": "outcome", "setting": "[5]", "result": "inactive"},
      {"measurement": "outcome", "setting": "[6]", "result": "inactive"},
      {"measurement": "outcome", "setting": "[7]", "result": "inactive"},
      {"measurement": "outcome", "setting": "[8]", "result": "inactive"}
    ]},
    {"molecule": "FC(F)(F)C(F)(F)C(F)(F)C(F)(F)C(F)(F)C(F)(F)I", "values": [
      {"measurement": "outcome", "setting": "[1]", "result": "inactive"},
      {"measurement": "outcome", "setting": "[2]", "result": "inactive"},
      {"measurement": "outcome", "setting": "[3]", "result": "inactive"},
      {"measurement": "outcome", "setting": "[4]", "result": "inactive"},
      {"measurement": "outcome", "setting": "[5]", "result": "inactive"},
      {"measurement": "outcome", "setting": "[6]", "result": "inactive"},
      {"measurement": "outcome", "setting": "[7]", "result": "inactive"},
      {"measurement": "outcome", "setting": "[8]", "result": "inactive"}
    ]},
    {"molecule": "NNC(=O)c1ccncc1", "values": [
      {"measurement": "outcome", "setting": "[9]", "result": "inactive"},
      {"measurement": "outcome", "setting": "[10]", "result": "inactive"}
    ]},
    {"molecule": "O=S(=O)(O)CCC(F)(F)C(F)(F)C(F)(F)C(F)(F)C(F)(F)C(F)(F)F", "values": [
      {"measurement": "outcome", "setting": "[1]", "result": "inactive"},
      {"measurement": "outcome", "setting": "[2]", "result": "inactive"},
      {"measurement": "outcome", "setting": "[3]", "result": "inactive"},
      {"measurement": "outcome", "setting": "[4]", "result": "inactive"},
      {"measurement": "outcome", "setting": "[5]", "result": "inactive"},
      {"measurement": "outcome", "setting": "[6]", "result": "inactive"},
      {"measurement": "outcome", "setting": "[7]", "result": "inactive"},
      {"measurement": "outcome", "setting": "[8]", "result": "inactive"}
    ]}
  ]
}
